Screening results as filed in PubChem BioAssay.
This is a sample that favours compounds with a hit; in the whole collection about 3.8% have one here.
PrPC surface inh: inhibitors of human cell surface prion protein PrPC, primary screen, cell-based, TR-FRET. TR-FRET read-out. 370,000 compounds, 0.43% hits. inhibition, % at 13.8 µM. AID 720596, 2013; in the data active = inhibition above about 24%
PrP UTR inh: inhibition of PrP 5' UTR reporter expression; cell-based PrP 5' UTR mRNA reporter, plate reader; inhibition, % (test concentration not listed); 340,000 compounds, 0.35% hits; in the data active = inhibition above about 52%
Mtb hypoxia inh: PubChem AID 1159583; M. tuberculosis hypoxia-regulated fluorescent reporter, fluorescence; fluorescence inhibition, % (test concentration not listed); 300,000 compounds, 0.1% hits; in the data active = fluorescence inhibition mostly above about 23%, no sharp cut-off; inactive = mostly below about 17%
Y pestis TopoI: Yersinia pestis topoisomerase I inhibitors, primary screen, biochemical, cleavage product accumulation, plate reader, single point; 360,000 compounds, 0.064% hits; AID 504884, 2011; Y. pestis Topo-I cleavage product accumulation; DNA topoisomerase I (Yersinia pestis CO92); activity, % at 10 µM; in the data active = activity above about 50%, passing the limit was not always enough
GDH-TPI counter-1: GDH-TPI coupling enzyme inhibitors, primary screen, artefact control for M. tuberculosis FBA inhibitor project, biochemical, absorbance, full deck. inhibition, % at 4.8 µM. AID 588335, 2011. GDH-TPI coupled enzyme counterscreen, NADH absorbance. 360,000 compounds, 1.2% hits; in the data active = inhibition above about 30%
Mtb FBA inh: Mtb FBA enzyme inhibitors, primary screen, biochemical, fluorescence, strain H37Rv | purified M. tuberculosis FBA, fluorescence read-out | 360,000 compounds, 2.3% hits | Fructose-bisphosphate aldolase (Mycobacterium tuberculosis (strain ATCC 25618 / H37Rv)), … | AID 588726, 2011 | inhibition, % at 1 µM
Target sequence (P9WQA3 whole entry, looked up): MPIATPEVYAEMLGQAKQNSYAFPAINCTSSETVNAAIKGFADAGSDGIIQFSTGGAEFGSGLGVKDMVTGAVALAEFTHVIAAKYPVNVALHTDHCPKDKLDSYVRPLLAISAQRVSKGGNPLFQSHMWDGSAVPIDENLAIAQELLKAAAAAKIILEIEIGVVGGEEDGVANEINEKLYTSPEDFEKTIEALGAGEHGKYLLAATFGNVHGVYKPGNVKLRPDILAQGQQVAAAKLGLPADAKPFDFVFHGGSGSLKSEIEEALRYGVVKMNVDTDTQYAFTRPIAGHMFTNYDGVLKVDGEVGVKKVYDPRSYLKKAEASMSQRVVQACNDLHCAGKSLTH
Mtb FBA confirm: M. tuberculosis aldolase blockers, biochemical, fluorescence, strain H37Rv, confirmation; shares compounds with Mtb FBA inh; purified M. tuberculosis FBA, fluorescence read-out; inhibition, % at 1 µM; 5,600 compounds, 78% hits
GDH-TPI counter-2: GDH-TPI coupling enzyme inhibitors, artefact control for M. tuberculosis FBA inhibitor project, biochemical, fluorescence, high throughput; 5,600 compounds, 81% hits; inhibition, % at 1 µM; shares compounds with Mtb FBA inh; AID 652141, 2013; GDH-TPI coupled enzyme counterscreen; in the data active = inhibition above about 10%
Each line names hits and unclear results; the compound was inactive in the other large screens (follow-up assays come after a bar, where shown). Rule as the data show it, unless noted: active = inhibition above about 27%; inactive = the rest.

CCOC(=O)c1[nH]c2cc(OC)c(OC)cc2c1NC(=O)c1ccc2c(c1)OCO2	none
O=C(NC1CC1)C1=CC(c2ccc3c(c2)OCO3)CC(OCc2ccc(CO)cc2)O1 (stereo unspecified)	none (no result: PrPC surface inh, PrP UTR inh, Y pestis TopoI, GDH-TPI counter-1, Mtb FBA inh)
Cc1cccn2c(=O)c(/C=C(\C#N)C(=O)NC3CCS(=O)(=O)C3)c(Oc3ccc(F)cc3)nc12 (stereo unspecified)	Mtb FBA inh 32 | Mtb FBA confirm active | GDH-TPI counter-2 active
CCCOc1ccc(-c2c(C(=O)NN=CC3CC=CCC3)nnn2-c2nonc2N)cc1 (stereo unspecified)	none (no result: PrPC surface inh, PrP UTR inh, Y pestis TopoI, GDH-TPI counter-1, Mtb FBA inh)
CCN(CC)CCCNC(=O)CCC(=O)Nc1ccc2nc(N3CCCCC3)cc(C)c2c1	Mtb FBA inh 108 | Mtb FBA confirm 87 | GDH-TPI counter-2 95
COc1ccc(C2C(C(C)=O)=C(C)N=c3sc(=Cc4ccco4)c(=O)n32)c(OC)c1 (stereo unspecified)	none (no result: PrPC surface inh, PrP UTR inh, Y pestis TopoI, GDH-TPI counter-1, Mtb FBA inh)
CC(=O)Nc1cc(-c2ccccc2)cn2c(-c3ccc(F)c(Cl)c3)cnc12	none (no result: PrP UTR inh, Mtb hypoxia inh)
CC1C=C(C(=O)NCc2nc3ccccc3[nH]2)OC(OCc2ccc(CO)cc2)C1 (stereo unspecified)	none (no result: PrPC surface inh, PrP UTR inh, Y pestis TopoI, GDH-TPI counter-1, Mtb FBA inh)
Cc1ccc2nc(-c3ccc(NC(=O)CN(c4ccccc4C)S(C)(=O)=O)cc3)sc2c1	Mtb FBA inh 90 (no result: Mtb hypoxia inh) | Mtb FBA confirm active | GDH-TPI counter-2 active
CCOC1OC(C(=O)N2CCCCCCC2)=CC(C)C1CCCO (stereo unspecified)	none (no result: PrPC surface inh, PrP UTR inh, Y pestis TopoI, GDH-TPI counter-1, Mtb FBA inh)
COc1ccccc1C(=O)NCCCNc1nc2cc(C)cc(C)c2cc1C#N	Mtb FBA inh 42.5 (no result: PrP UTR inh, Mtb hypoxia inh) | Mtb FBA confirm active | GDH-TPI counter-2 145.7
CC1=CC(c2ccc(Cl)cc2)n2nc(NC(=O)CCCC(=O)O)nc2N1 (stereo unspecified)	Mtb FBA inh 75 | Mtb FBA confirm 59 | GDH-TPI counter-2 45
CCOC(=O)C=C1CN(C(C)c2ccccc2)S(=O)(=O)c2ccccc21 (stereo unspecified)	none (no result: PrPC surface inh, PrP UTR inh, Y pestis TopoI, GDH-TPI counter-1, Mtb FBA inh)
CCOC(=O)c1[nH]c2ccc(OC)cc2c1NC(=O)CCN1CCC(C)CC1	none (no result: PrP UTR inh, Mtb hypoxia inh, Y pestis TopoI, GDH-TPI counter-1, Mtb FBA inh)
CCOc1cc2[nH]c(=S)n(CCCN(CC)CC)c(=O)c2cc1OCC	none
CCOC(=O)c1[nH]c2ccc(OC)cc2c1NC(C)=O	Mtb FBA inh 34 | Mtb FBA confirm inactive | GDH-TPI counter-2 inactive
CC(=NNC(=O)c1nnn(-c2nonc2N)c1CSc1ccccc1)c1ccc2c(c1)OCO2	none (no result: PrPC surface inh, PrP UTR inh, Y pestis TopoI, GDH-TPI counter-1, Mtb FBA inh)
O=C(Nc1c(-c2ccccc2)nc2ccccn12)c1cccs1	none
CCCCN(CC)C(=O)c1cc2c(=O)n3cccc(C)c3nc2s1	Mtb FBA inh 70 | Mtb FBA confirm active | GDH-TPI counter-2 167
Cc1ccc(/C=C/C(=O)Nc2ccc(S(=O)(=O)Nc3ncccn3)cc2)cc1	none
Fc1cc(F)c2nc(Nc3nc4cc5c(cc4s3)OCO5)sc2c1	Mtb FBA inh 32 | Mtb FBA confirm 84 | GDH-TPI counter-2 66
Nc1c(C(=O)Nc2ccccc2F)sc2nc(-c3ccco3)ccc12	GDH-TPI counter-1 32, Mtb FBA inh 40 (no result: PrP UTR inh) | Mtb FBA confirm 50 | GDH-TPI counter-2 43
O=C(COC(=O)CNC(=O)C1CCCCC1)Nc1ccccc1	none (no result: PrP UTR inh)
CCCCN1CC(=O)N2C3c4cc(Br)ccc4OCC3C(C(=O)OCC)[C@]2(C)C1=O (stereo partly specified)	none (no result: PrPC surface inh, PrP UTR inh, Y pestis TopoI, GDH-TPI counter-1, Mtb FBA inh)
CCOC1OC(C(=O)Nc2ccccc2)=CC(C2CC2)C1CCCO (stereo unspecified)	none (no result: PrPC surface inh, PrP UTR inh, Y pestis TopoI, GDH-TPI counter-1, Mtb FBA inh)
COc1ccc2oc(C(=O)OCC(=O)N(C)C3CCS(=O)(=O)C3)c(C)c2c1 (stereo unspecified)	Mtb FBA inh 45 | Mtb FBA confirm 73 | GDH-TPI counter-2 53
CN(C)c1ccc(-c2ccnc3c2CC(C)(C(=O)NCC2CCOCC2)O3)cc1 (stereo unspecified)	Mtb FBA inh 48 (no result: PrP UTR inh, Mtb hypoxia inh) | Mtb FBA confirm 114 | GDH-TPI counter-2 98
c1ccc(CCCc2nc(-c3cccnc3)no2)cc1	Mtb FBA inh 77 | Mtb FBA confirm 52 | GDH-TPI counter-2 37
O=C(NCc1ccccc1)C1=CC(C2CCCCC2)CC(OCc2ccc(CO)cc2)O1 (stereo unspecified)	none (no result: PrPC surface inh, PrP UTR inh, Y pestis TopoI, GDH-TPI counter-1, Mtb FBA inh)
Cc1nc2ccc(C(=O)NN=Cc3ccc(O)cc3)cc2[nH]1	none (no result: PrPC surface inh, PrP UTR inh, Y pestis TopoI, GDH-TPI counter-1, Mtb FBA inh)
O=C(NCc1cccs1)c1cc(-c2ccccc2)nc2ccccc12	none
CCCc1cc(=O)oc2cc(C)cc(OCC(=O)NCCCN3CCOCC3)c12	Mtb FBA inh 73 | Mtb FBA confirm inactive | GDH-TPI counter-2 30
